Screening data (PubChem)
A selection: hits, their analogues and other compounds. The true share with any hit is near 4%.
TROY NFkB inh – inhibitors of TROY-driven NF-kB signaling, primary screen, Q293 LMP1-TROYcd cells, NF-kB luciferase, uHTS. Q293 LMP1-TROYcd NF-kB luciferase reporter, 4 h. inhibition, % at 10 µM. 0.98% of 360,000 active;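 active means compounds whose plate-normalised and pattern-corrected inhibition of the luciferase reporter signal at the single screening dose is 50% or more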
Peg3 promoter – Peg3 promoter-driven luciferase inhibitors, primary screen, cell-based, HeLa, luciferase luminescence. HeLa PEG-Prom luciferase reporter, overnight. inhibition, % at 20 µM. 1.7% of 360,000 active. AID 588405, 2011;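 active means inhibition of at least 50% at 20 µM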
MITF TRPM1 inh – inhibitors of MITF-dependent TRPM1 promoter reporter, primary screen, cell-based, SK-MEL-5, single point, luciferase; inhibition, % at 12.5 µM; SK-MEL-5 TRPM1 promoter luciferase, 24 h; 0.83% of 330,000 active;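 active means mean inhibition across replicates of 60% or more, whatever share of single replicates reaches that level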
HIF-2a inh – HIF-2a reporter inhibitors, primary screen, luminescence, 786-0 RCC cells; 786-0 RCC cells HIF-2a reporter, luciferase luminescence, overnight; inhibition, % at 18.8 µM; 0.72% of 360,000 active;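 active means inhibition of the luminescence signal of 40% or more relative to plate controls, in a single-dose primary screen at 18.75 µM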
LMP1 NFkB inh – EBV LMP1-driven NF-kappaB luciferase reporter inhibitors, primary screen, cell-based, luminescence, single point; LMP1-induced NF-kappaB luciferase reporter cells; inhibition, % at 12.5 µM; 0.69% of 350,000 active; AID 504558, 2011; in the data active means inhibition above about 41%;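 further: 0% = neutral control wells and 100% = reference inhibitor control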
TWEAK Fn14 block – inhibitors of TWEAK-Fn14 signaling, primary screen, luciferase reporter cells, uHTS; inhibition, % at 10 µM; 2% of 360,000 active; AID 1159606, 2016; TWEAK-stimulated Fn14 reporter cells, luciferase luminescence, 8 h; in the data active means inhibition above about 50%
The depositor's hits bear a star; / = no result given; ! = not confirmed by another sample.

SMILES	TROY NFkB inh	Peg3 promoter	MITF TRPM1 inh	HIF-2a inh	LMP1 NFkB inh	TWEAK Fn14 block
O=C1NC[C@H](c2ccccc2)OC(=O)[C@@H](Cc2ccc(F)cc2)C/C=C\C[C@H]1CC(=O)N(CCO)Cc1ccccc1	22.3	68.3*	23.9	6.0	6.9	42.6
O=C(Cc1ccccc1)NNC1=NS(=O)(=O)c2ccccc21	-9.4	0.5	-2.1	12.4	-7.5	53.5*
COc1ccc(OC)c(CNc2ccc3c(c2)CCC3)c1	50.6*	-38.0	-5.6	-57.8	1.1	60.5*
Cc1ccc(-c2cc[n+](Cc3ccccc3)cc2)cc1	13.0	28.0	16.1	20.2	-2.0	7.9
COC(=O)c1ccc(COc2cccn3c(N(C)C(=O)CCC4CCCC4)c(C)nc23)cc1	45.0	22.8	/	2.8	/	51.7*
CCc1cccc(N(C(=O)c2csnn2)C(C(=O)NC(C)(C)C)c2ccccn2)c1 (stereo not given)	-6.6	-1.9	-9.1	14.8	-6.0	-15.5
Cc1cccc(NC(=O)c2ccc3nccnc3c2)n1	-29.5	-126.5	-58.8	-159.2	-5.2	-20.1
O=C(NNC1=NS(=O)(=O)c2ccccc21)C1CC(=O)N(c2ccccc2)C1 (stereo not given)	6.6	0.2	-6.7	14.7	11.8	-2.2
Cc1cc(C(=O)OCC(=O)NCc2ccco2)c(C)n1-c1ccc(F)cc1	10.8	-22.1	24.7	-4.7	12.5	9.9
N#Cc1ccc(Nc2nc(-c3ccc(O)cc3O)cs2)cc1C(F)(F)F	67.3*	102.8*	-11.1	-58.7	5.7	85.8*
COc1ccc(-c2coc3c(C(=O)NCc4ccc(OC)c(OC)c4)cccc23)c(C)c1	44.0	9.3	/	17.1	/	63.2*
C=CCc1c(C)nc2cc(-c3ccc(C)cc3)[nH]n2c1=O	36.9	-130.2	-9.0	-151.4	11.7	63.0*
COc1ccc(-c2ncncc2-c2ccc(Cl)cc2)c(O)c1	25.4	-3.8	-12.7	13.3	-0.1	18.8
Cc1ccn2cc(-c3cc4ccccc4oc3=O)nc2c1	-0.3	-37.7	27.1	-49.1	24.6	66.0*
CCOC(=O)C(C#N)(Cc1ccc2ccccc2n1)Cc1ccc2ccccc2n1	24.4	25.4	-5.9	35.7	-2.0	44.6
Cc1cc(C)c2cccc(N)c2n1	-1.9	10.0	-2.5	14.9	3.8	32.1
CN[C@@H]1CC[C@H](c2ccc(Cl)c(Cl)c2)c2ccccc21	/	91.2*	0.9	-8.1	-0.1	-0.4
O=C(CCCN1C(=O)/C(=C\c2cccs2)SC1=S)Nc1ccccn1	-13.0	0.5	8.7	29.8	9.3	3.4
Cc1c(NC(=O)Cn2[nH]c(=O)c3ccccc3c2=O)c(=O)n(-c2ccccc2)n1C	4.1	-2.7	14.9	3.5	-7.5	12.7
COc1ccccc1/C=N/NC(=O)CSc1ccc2ccccc2n1	48.7	-71.4	6.2	-106.0	-16.7	52.0*
O=S(=O)(NCc1ccccn1)c1ccccn1	12.8	-1.6	-9.6	9.4	0.0	-8.8
CCN1CCC(O)(/C=C/c2ccc(C(C)C)cc2)C(C(=O)/C=C/c2ccc(C(C)C)cc2)C1 (stereo not given)	-3.7	103.6*	66.5*	-8.2	-72.8	40.2
COc1cccc2cc(C(=O)NCc3ccco3)c(=Nc3ccc(C(=O)O)cc3)oc12	42.2	-123.8	-34.3	-18.4	0.1	70.7*
COC(=O)c1ccccc1NC(=O)COC(=O)C1CCCCC1	-11.1	-1.9	-4.6	4.1	-5.1	-11.5
O=S(=O)(Nc1ccc(C(O)(C(F)(F)F)C(F)(F)F)cc1)c1ccc(Cl)c2nonc12	10.1	98.4*	/	14.6	/	76.0*
SMILES	TROY NFkB inh	Peg3 promoter	MITF TRPM1 inh	HIF-2a inh	LMP1 NFkB inh	TWEAK Fn14 block
CCOc1cc(CNC2CCCC2)cc(Cl)c1OCc1ccc(F)cc1	-20.7	90.7*	14.5	-1.5	-42.2	-13.3
COc1ccc2nc(S(=O)Cc3ncc(C)c(OC)c3C)[nH]c2c1 (stereo not given)	2.0	-4.3	17.4	-3.7	84.4*	5.7
CCSC1=C(C#N)C2(CCCCC2)C(C#N)C(=O)N1 (stereo not given)	10.3	54.5*	1.9	12.8	-0.6	-69.7
Cc1ccc(/C=N/N2CCN(C3c4ccccc4-c4ccccc43)CC2)s1	53.7*	19.9	-4.1	11.6	-2.7	61.6*
CC(=O)c1ccc(OC(C)C(=O)OCC(=O)NCCc2ccccc2)cc1 (stereo not given)	-0.6	3.3	/	8.2	-4.8	-3.3
CCC(C)Nc1nc(CN2CCOCC2)nc2sc3c(c12)CCC3 (stereo not given)	/	0.3	22.2	4.3	5.4	74.6*
Cc1cccc2nc(-c3ccco3)c(Nc3ccccc3)n12	-9.8	3.3	4.0	14.9	-0.4	-23.6
O=C(COc1ccccc1)Nc1nccs1	-10.0	-203.6	-67.6	-127.5	12.7	17.6
O=c1cc(-c2ccc3c(c2)OCO3)oc2ccccc12	-66.2	-259.2	-50.5	-244.7	-39.0	-22.4
COC(=O)COc1ccc(S(=O)(=O)Nc2ccc3c(c2)OCCO3)cc1C	55.6*	-4.7	26.0	9.9	10.2	55.7*
COc1ccc(CC(N)c2csc(NC(=O)NCCc3ccccc3)n2)cc1 (stereo not given)	19.0	57.9*	/	7.9	/	-22.8
CCC(=O)Nc1c(S(=O)(=O)c2ccc(C)cc2)c2nc3ccccc3nc2n1C(C)c1ccccc1 (stereo not given)	34.5	34.9	-4.5	19.9	6.4	34.7
COc1cccc(-c2nc(CS(=O)(=O)CC(=O)Nc3ccccc3Cl)c(C)o2)c1	2.0	5.8	13.1	11.4	2.9	9.5
Oc1c(N=NC(=S)Nc2ccccc2F)c2ccccc2n1Cc1ccccc1	30.4	6.3	23.8	3.4	45.1*	20.5
C(=C\c1ccccc1)/CN1CCN(C(c2cc3ccccc3o2)c2nnnn2-c2ccc3c(c2)OCCO3)CC1 (stereo not given)	-0.5	-0.9	/	-8.0	/	68.5*
CCCc1nn(C)c(C(=O)Nc2cccc(Cl)c2)c1Cl	70.5*	-21.6	-8.1	-10.1	1.6	77.6*
Cc1ccc2cc(CN(Cc3ccco3)C(=O)NCc3ccccc3)c(=O)[nH]c2c1C	50.2*	-235.9	10.7	-107.9	1.4	21.8
COc1ccc(CNC(=O)COC(=O)c2c(NC(C)=O)sc(C)c2C)cc1OC	2.3	3.6	/	4.0	-1.7	-10.0
Cc1ccc(-c2csc(NC(=O)CSc3nc4ccccc4[nH]3)n2)cc1	56.6*	-46.4	-7.5	-153.5	14.9	71.9*
O=C(Nc1nc(-c2ccc(Oc3ccccc3)cc2)cs1)C1=COCCO1	33.5	-35.1	9.7	-53.4	8.9	61.7*
